Bioassay records from PubChem.
Shown are actives, neighbours in structure and some others; about 7% of the full set was active somewhere.
GCN5L2 inh: GCN5L2 (KAT2A) acetyltransferase inhibition | Q92830 | GCN5L2 HAT assay, ThioGlo1 CoA-SH fluorescence | Potency, µM (top dose mostly 58.9 µM), for the others: at the highest dose activity change, negative = inhibition, usual class: inhibitors | 390,000 compounds, 0.21% hits | AID 504327; note: potency is the fitted concentration of half-maximal effect; % is set by controls: 0 for no effect and ±100 for the full control effect
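Enzyme at 20nM final was mixed with library compounds for 15 min at room temperature. Peptide H3(1-25) at 75uM, acetyl-CoA at 70uM and ThioGlo1 at 50uM were then added. Plates were read immediately and after 20 min (Ex340nm/Em540nm).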
BAZ2B inh: BAZ2B (human) inhibition | Q9UIF8 | Potency, µM (top dose mostly 114 µM), inactives show at the highest dose activity change, negative = inhibition, hits mostly inhibitors | AID 504333 | 360,000 compounds, 4.4% hits | AlphaScreen BAZ2B-H3K14Ac peptide displacement; note: potency is the fitted concentration of half-maximal effect; % is set by controls: 0 for no effect and ±100 for the full control effect; nearly all actives have a fitted effect of over 60% in size
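Compounds, titrated to a top concentration of 110 uM, were incubated 30 min at room temperature with preformed BAZ2B/acetyl-K14 H3 peptide complex (50 nM each). Proximity signal was measured by AlphaScreen after 20 min with beads.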
PI5P4Ka inh: blocks human PI5P4K alpha kinase activity | P48426 | PI5P4Kalpha enzyme, ADP-Glo luminescence, 60 min; stronger effect = lower value | max response, % | 330,000 compounds, 1.2% hits | AID 652105; active = max response of -50% or lower; inconclusive = between -30% and -50%; inactive = -30% or higher; note: value at the top dose of about 77 µM; % is set by controls: 0 for no effect and ±100 for the full control effect
Target sequence (P48426 whole entry, looked up): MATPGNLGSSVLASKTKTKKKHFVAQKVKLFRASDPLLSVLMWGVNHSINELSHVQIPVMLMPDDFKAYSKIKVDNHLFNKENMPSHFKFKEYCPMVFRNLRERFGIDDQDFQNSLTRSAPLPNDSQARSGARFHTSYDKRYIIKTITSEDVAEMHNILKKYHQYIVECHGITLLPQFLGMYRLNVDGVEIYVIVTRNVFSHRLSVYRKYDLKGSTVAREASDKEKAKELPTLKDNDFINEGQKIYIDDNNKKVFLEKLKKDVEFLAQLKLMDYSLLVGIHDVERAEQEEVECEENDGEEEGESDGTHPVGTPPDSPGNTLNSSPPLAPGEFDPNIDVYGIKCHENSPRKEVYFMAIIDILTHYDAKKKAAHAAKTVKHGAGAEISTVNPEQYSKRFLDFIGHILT
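Enzyme plus substrate dispensed, test compounds pinned in, then ATP (5 microM final) added. After 60 min at RT, ADP-Glo reagent 1 for 45 min and reagent 2 for 30 min preceded luminescence imaging.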
JMJD2A Tudor inh: JMJD2A Tudor domain (human) inhibition. O75164. AlphaScreen JMJD2A-Tudor / H3K4me3 peptide binding. Potency, µM (series often up to 114 µM), inactives show at the top dose activity change, negative = inhibition, usual class: inhibitors. 390,000 compounds, 4.4% hits. AID 504339; note: potency is the fitted concentration of half-maximal effect; % is set by controls: 0 for no effect and ±100 for the full control effect; nearly all actives have a fitted effect of over 50% in size
HP1b binding inh: HP1-beta chromodomain-methylated histone interaction inhibition. P83916. AlphaScreen HP1-beta / biotin-H3K9me3 peptide binding. Potency, µM (highest dose often 114 µM), for the others: at the top dose activity change, negative = inhibition, hits mostly inhibitors. 390,000 compounds, 0.56% hits. AID 540317; note: potency is the fitted concentration of half-maximal effect; nearly all actives have a fitted effect of over 70% in size
Target sequence (P83916 whole entry, looked up): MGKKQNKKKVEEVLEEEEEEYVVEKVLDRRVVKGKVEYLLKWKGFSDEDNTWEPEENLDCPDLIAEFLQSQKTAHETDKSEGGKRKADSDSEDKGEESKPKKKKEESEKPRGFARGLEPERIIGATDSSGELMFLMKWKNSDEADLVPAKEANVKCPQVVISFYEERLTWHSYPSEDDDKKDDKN
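HP1-beta protein (50 nM final) preincubated 30 min at room temperature with biotinylated H3(1-18)K9me3 peptide (50 nM) in PBS pH 7.4, 0.01% Tween-20, then compound added for 30 min. AlphaScreen streptavidin donor/nickel chelate acceptor beads (10 ug/mL final), 30 min dark, luminescence read.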
PLK1 PBD block: PLK1 (human) polo-box domain binding inhibition | Plk1 PBD binding of FITC phosphopeptide, fluorescence polarization | Potency, µM, for the others: max response, negative = inhibition, usual class: inhibitors | 360,000 compounds, 2.8% hits | AID 720504; note: potency is the fitted concentration of half-maximal effect; series mostly up to about 57 µM; % is set by controls: 0 for no effect and ±100 for the full control effect; nearly all actives have a fitted effect of over 65% in size
* marks the source's active call; other numbers are inactive results; ? = inconclusive; / = no result given; [ ] = dose if it differs, or a comment. Unless noted, calls come from the whole dose curve; as a rule, active = well fitted curve in the direction sought with a large enough effect; inconclusive = small, poorly fitted or top-dose-only effect, or another doubt; inactive = no such curve, though single readings can be large; an effect the other way counts as inactive or inconclusive.

SMILES	GCN5L2 inh	BAZ2B inh	PI5P4Ka inh	JMJD2A Tudor inh	HP1b binding inh	PLK1 PBD block
Cc1cnn(C(=S)NCC2CCCO2)c1 (stereo not drawn)	-3%	-2%	1	4.5µM*	47%	-9%
COc1cc(OC)cc(C(=O)NCC(=O)N2CCN(c3ccc(O)cc3)CC2)c1	-15%	-8%	-28	22µM*	?	-11%
CCOc1ccc(NC(=O)CN(C)C(=O)C2CC(=O)N(Cc3ccco3)C2)cc1OCC (stereo not drawn)	-5%	7%	-1	-22%	21%	-3%
CCN(CC(=O)Nc1ccc(C)c(S(=O)(=O)N2CCOCC2)c1)Cc1ccccc1	1%	?	5	-12%	5%	-2%
CCC(NC(=O)Nc1nccs1)(C(F)(F)F)C(F)(F)F	1%	10%	7	-5%	14%	-2%
CCN(CC)CCC(c1ccc(N(C)C)cc1)c1c(OC)cc(OC)c2ccc(=O)oc12 (stereo not drawn)	-6%	40µM*	-4	45µM*	-27%	4%
CC(C)(C)c1ccc(C(=O)NCC(c2cccnc2)N2CCc3ccccc3C2)cc1 (stereo not drawn)	0%	3.2µM*	/	?	?	/
O=C(/C=C\c1ccco1)Oc1cccc2cccnc12	-6%	32µM*	-6	?	-12%	-12%
CC1=CC(c2ccc(Cl)cc2)n2nc(N3C(=O)CCC3=O)nc2N1 (stereo not drawn)	-2%	4%	/	?	14%	-22%
NS(=O)(=O)c1ccc(NC(=S)NCc2ccc3c(c2)OCO3)cc1	-27%	?	2	-12%	3%	21µM*
COC(=O)CCC(=O)Nc1ccc(Cl)c(Cl)c1	3%	7%	/	-12%	33%	-8%
O=c1[nH]c(=O)c2nnc(N/N=C/c3ccccc3F)nc2[nH]1	2%	-1%	-88*	-16%	43%	-4%
NC1=C(Br)C(=O)c2ncccc2C1=O	/	/	-1	?	?	7.5µM*
CN1C(=O)/C(=C/c2ccccc2Cl)Sc2ccc(C(=O)NCc3cccnc3)cc21	-18%	?	9	?	-2%	-15%
CCOc1ccccc1NC(=O)CSc1nnc(-c2ccncc2)o1	2%	3%	-14	-7%	7%	?
Cc1ccccc1-c1cn(-c2ccccc2)c(=S)[nH]1	-2%	?	-28	?	-19%	-8%
CCc1ccc2c(c1)c(=O)c(S(=O)(=O)c1ccc(Cl)cc1)cn2CC	-3%	56µM*	/	-17%	21%	/
NS(=O)(=O)c1ccc(NC(=S)NC2CCCC2)cc1	-7%	-5%	5	6%	29%	-11%
COc1ccc(NC2(c3ccccc3)OC(=O)c3ccccc32)cc1 (stereo not drawn)	-8%	-16%	5	-15%	27%	-3%
Nc1nnc(CSCc2ccc(F)cc2)s1	-5%	-3%	/	-6%	?	19µM*
Cc1ccccc1-c1cc(C(=O)N2CCCC2)c2ccccc2n1	0%	-20%	-58*	-12%	8%	-25%
OCc1ccc(-c2nn(Cc3ccccc3)c3ccccc23)o1	-5%	40µM*	2	-19%	12%	-13%
CC(C)(C)n1ncc2c(=O)n(Cc3ccccc3Br)cnc21	4%	13%	/	12%	101%	/
CN(C(=O)CSc1nc2cc([N+](=O)[O-])ccc2n1-c1ccc(F)cc1)C1CCS(=O)(=O)C1 (stereo not drawn)	4%	-29%	0	79µM*	25%	-15%
CC1CCCN(CCOc2cccc(Oc3ccccc3)c2)C1 (stereo not drawn)	-3%	56µM*	3	22µM*	?	5%
SMILES	GCN5L2 inh	BAZ2B inh	PI5P4Ka inh	JMJD2A Tudor inh	HP1b binding inh	PLK1 PBD block
Cc1ccccc1Cn1c(=O)n(CC2CCC(C(=O)N3CCC(C)CC3)CC2)c(=O)c2sccc21 (stereo not drawn)	-8%	?	/	-27%	31%	/
CCOc1ccc(S(=O)(=O)N(CC(=O)N2CCC(C(N)=O)CC2)c2ccc(F)cc2)cc1	2%	-2%	3	-14%	20%	-9%
Cc1ccccc1OCc1nc2ccc(S(=O)(=O)N3CCOCC3)cc2[nH]1	-5%	?	/	?	-43%	9.5µM*
O=C(O)CCCNc1cc(N2CCN(C(=O)c3ccco3)CC2)c2noc3c2c1C(=O)c1ccccc1-3	-8%	18µM*	?	35µM*	35µM*	12%
CCC1=NN2C(=N)/C(=C\c3ccc(OCCOc4ccc(NC(C)=O)cc4)cc3)C(=O)N=C2S1	0%	-28%	-3	-23%	23%	?
Cc1ccc(S(=O)(=O)N2CCOCC2)cc1NC(=O)CNC(C)c1ccccc1 (stereo not drawn)	-5%	/	6	1.3µM*	?	-3%
CCN(CC)C(=O)CSc1nc(C)cc(-c2cccs2)c1C#N	-14%	-16%	/	56µM*	2%	21µM*
c1ccc(-c2nn3c(Cn4cnc5ccccc54)nnc3s2)cc1	?	-28%	/	-32%	?	7.5µM*
CC(C)NC(=O)C1CCN(Cc2cccc(Oc3ccccc3)c2)CC1	-2%	?	-1	22µM*	?	-5%
CN(CC(=O)Nc1ccc(C#N)cc1)CC(=O)Nc1ccc(N2CCOCC2)cc1	0%	11%	-5	40µM*	-7%	-7%
O=[N+]([O-])c1cc(C(F)(F)F)ccc1NCCCCNS(=O)(=O)c1ccc(Cl)cc1	-12%	?	13	?	?	6%
Cc1[nH]c2ccccc2c1/C=N/Nc1nc(Nc2ccccc2)nc(N2CCOCC2)n1	-11%	40µM*	3	?	-24%	-26%
COc1ccc(CNC(=O)CN2C(=O)C(c3ccccc3)Oc3cccnc32)cc1 (stereo not drawn)	1%	-4%	0	-18%	9%	-2%
O=c1c(O)c(-c2ccccc2)oc2cccc(O)c12	3%	/	/	/	/	/
COc1ccc(Nc2nnc(SCc3cc(=O)n4ccsc4n3)s2)cc1	-21%	-2%[57.1 µM]	/	22µM*	-2%	?
CC(=O)c1ccc(OCC(=O)NCC2(N3CCCCC3)CCCCC2)cc1	3%	-1%	5	-15%	13%	5%
COc1cccc(C2NC(CCSC)(C(=O)O)C3C(=O)N(C(C)C)C(=O)C23)c1O (stereo not drawn)	3%	40µM*	0	-18%	62%	-4%
CN(C)c1ccc(N=Cc2nc(-c3ccccc3)oc2OC(=O)c2cccc(Br)c2)cc1	-2%	35µM*	-8	?	-22%	-10%
Nc1nc2ncccc2cc1C(=O)NC1CCCCC1	/	/	-12	/	/	-3%
CCOC(=O)C1CCN(Cc2nnnn2CCc2ccccc2)CC1	-1%	-8%	4	2%	58%	-6%
COc1ccc(C(=O)NCC(C)(c2ccccc2)c2ccccc2)cc1S(=O)(=O)N1CCOCC1	/	/	3	-19%	12%	0%
